# Screens as filed in PubChem.
# Compounds with a hit are over-represented: about 2.8% of the library has one in this group of screens.
# TGFb SMAD3 inh: qHTS for Inhibitors of TGF-b; Potency, µM (series often up to 46.1 µM), for the others: top-dose activity, negative = inhibition, actives largely listed as inhibitors; hit rate 1.2% among 410,000; HepG2 CAGA-GFP TGF-b/SMAD3 reporter, GFP fluorescence, 18 h; TGF-beta stimulated, 500 pg/mL final; further: potency means the concentration at half of the fitted maximal effect; on the % scale 0 is the no-effect control and ±100 the full control effect; nearly all actives have a fitted effect of over 65% in size
#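 Using HEPG2 CAGA-GFP reporter cells at 1000 cells/well, we pinned test compounds, stimulated with recombinant TGF-beta (500 pg/mL final) and measured total well GFP after 18 h.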
# ATXN2 expr inh: Primary qHTS for Inhibitors of ATXN expression; HEK-293 ATXN2-luciferase reporter, luminescence, 24 h; Potency, µM (titrated, usually from 57 µM), inactives show at the highest dose activity change, negative = inhibition, actives largely listed as inhibitors; hit rate 0.72% among 360,000; AID 1745845, 2022; further: potency means the concentration at half of the fitted maximal effect; on the % scale 0 is the no-effect control and ±100 the full control effect; nearly all actives have a fitted effect of over 55% in size
#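 qHTS (up to 57 uM final) was run with 24 h compound exposure of reporter cells at 37 °C. Each well was multiplexed: SteadyGlo luminescence measured ATXN2-luciferase expression after a fluorogenic Gly-Phe-AFC viability readout (25 uM final).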
# S2 tox: Viability Counterscreen for Primary qHTS for Inhibitors of ATXN expression; Potency, µM (doses to about 56.7 µM), actives largely listed as cytotoxic; S2 cells (HEK-293 line with an ATXN2-luciferase reporter) viability, CellTiter-Fluor protease fluorescence, 24 h; hit rate 0.49% among 400,000; further: potency means the concentration at half of the fitted maximal effect; nearly all actives have a fitted effect of over 40% in size
# CtBP-E1A blk: qHTS Assay for Inhibitors of the CtBP/E1A Interaction; CtBP / adenovirus E1A interaction (AlphaScreen); AlphaScreen GST-E1A/His-CtBP binding, 1536-well; hits give low values; activity change, % (concentration not given with the values); hit rate 0.49% among 340,000; in the data active means activity change below about -65%; inconclusive means mostly about -30% to -63%; further: on the % scale 0 is the no-effect control and ±100 the full control effect
#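 Homogeneous bead-based format: GST-tagged E1A captured on glutathione donor beads, His-tagged CtBP on nickel acceptor beads; compounds precede bead addition by 2 h at 37 °C.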
# HepG2 tox-1: qHTS for Inhibitors of TGF-b: Cytotox Counterscreen. hit rate 0.76% among 410,000. HepG2 CAGA-GFP viability, ATP luminescence, 18 h. Potency, µM (top dose mostly 46.1 µM), for the others: at the top dose activity change, negative = cytotoxicity, usual class: cytotoxic; further: potency means the concentration at half of the fitted maximal effect
#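 CellTiter-Glo luminescence gave cytotoxicity after 18 hours at 37 degrees C. The cells were HepG2 CAGA-GFP in 1% FBS DMEM, stimulated with 500 pg/mL TGF-beta after compound addition. %Activity was normalised to no-cell wells (complete cell-killing) and DMSO (no toxicity), and curves were fitted and classified.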
# Six1-Eya2 blk: qHTS Assay for Inhibitors of the Six1/Eya2 Interaction; Homeobox protein SIX1 (Homo sapiens) + Protein phosphatase EYA2 (Homo sapiens), …; AlphaScreen GST-Six1/His-Eya2 binding, biochemical; hits give low values; activity change, % (concentration not given with the values); hit rate 0.56% among 360,000; AID 651725, 2012; in the data active means activity change below about -65%; inconclusive means mostly about -30% to -63%; further: on the % scale 0 is the no-effect control and ±100 the full control effect
#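 AlphaScreen with GST-Six1 and His-Eya2 (5X mix: 250 nM and 500 nM), glutathione donor and nickel acceptor beads; buffer 50 mM Tris pH 8.0, 300 mM NaCl, 1 mM TCEP; 1 h at 37 C in the dark.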
# TGFb CAGA inh: qHTS for Inhibitors of TGF-b: Confirmation of Cherry Picks; HepG2 CAGA-GFP TGF-b reporter, GFP fluorescence, 18 h; cells stimulated with TGF-beta, 500 pg/mL; AID 720534, 2013; Potency, µM (highest dose often 46.1 µM), for inactives: top-dose activity, negative = inhibition, actives largely listed as inhibitors; shares compounds with TGFb SMAD3 inh; hit rate 63% among 1,600; further: potency means the concentration at half of the fitted maximal effect; on the % scale 0 is the no-effect control and ±100 the full control effect; nearly all actives have a fitted effect of over 65% in size
# HepG2 tox-2: qHTS for Inhibitors of TGF-b: Cytotox Counterscreen for Cherry Picks. shares compounds with TGFb SMAD3 inh. HepG2 CAGA-GFP viability, ATP luminescence, 18 h; cells stimulated with TGF-beta, 500 pg/mL. Potency, µM (top dose mostly 46.1 µM), inactives show top-dose activity, negative = cytotoxicity, most hits filed as inhibitors. hit rate 27% among 1,600. AID 720535, 2013; further: potency means the concentration at half of the fitted maximal effect; on the % scale 0 is the no-effect control and ±100 the full control effect; nearly all actives have a fitted effect of over 70% in size
# CCL64 TGFb inh: qHTS for Inhibitors of TGF-b: CCL64 Cells Orthogonal Assay for Cherry Picks | Potency, µM (doses to about 46.1 µM), for inactives: top-dose activity, negative = inhibition, most hits filed as inhibitors | shares compounds with TGFb SMAD3 inh | hit rate 41% among 1,600 | AID 720536, 2013 | CCL64 CAGA-GFP reporter, TGF-b stimulated, GFP fluorescence, 18 h; further: potency means the concentration at half of the fitted maximal effect; nearly all actives have a fitted effect of over 65% in size
# TGFb COP inh: qHTS for Inhibitors of TGF-b: Hit Validation in HepG2 Cells using COP promoter; shares compounds with TGFb SMAD3 inh; HepG2 COP-GFP TGF-b reporter, GFP fluorescence, 18 h; cells stimulated by added recombinant TGF-beta; Potency, µM (series often up to 46.1 µM), without a hit: at the top dose activity, negative = inhibition, hits mostly inhibitors; hit rate 3% among 1,600; further: potency means the concentration at half of the fitted maximal effect; nearly all actives have a fitted effect of over 70% in size
# * hit, by the source's call; i = inactive; ? = inconclusive; . = no result shown; ! = repeats disagree. Unless noted, the call rests on the fitted dose curve; in most records, active means well fitted curve in the direction sought with a large enough effect; inconclusive means small, poorly fitted or top-dose-only effect, or another doubt; inactive means no such curve, though single readings can be large; an effect the other way counts as inactive or inconclusive.
SMILES,TGFb SMAD3 inh,ATXN2 expr inh,S2 tox,CtBP-E1A blk,HepG2 tox-1,Six1-Eya2 blk,TGFb CAGA inh,HepG2 tox-2,CCL64 TGFb inh,TGFb COP inh
Clc1ccc(-c2nc(NCCN3CCOCC3)c3ccccc3n2)cc1,-1.4%,-1.8%,i,-23.4,-19.0%,-15.7,.,.,.,.
COc1ccc(S(=O)(=O)N2CCN(C(=O)c3ccccc3Cc3ccccc3)CC2)cc1OC,-3.0%,.,i,4.2,-25.3%,1.8,.,.,.,.
O=C(c1ccco1)N1CCN(C(=O)C2CCCc3c2[nH]c2ccc(Cl)cc32)CC1 (stereo not drawn),1µM*,27.1%,i,-2.5,-33.6%,-7.5,?,?,?,10.0%
NCCCC[C@H](NC(=O)[C@@H]1CCCN1C(=O)[C@@H]1CSSC[C@H](N)C(=O)N[C@@H](Cc2ccccc2)C(=O)N[C@@H](Cc2ccccc2)C(=O)N[C@@H](CCC(N)=O)C(=O)N[C@@H](CC(N)=O)C(=O)N1)C(=O)NCC(N)=O,.,.,i,.,.,.,.,.,.,.
O=C(Nc1ccc([N+](=O)[O-])cc1)Nc1ccc(OC(F)F)c(Cl)c1,4.47µM*,12.6µM*,.,-11.5,12.6µM*,-18.5,13µM*,5.8µM*,3.66µM*,?
Cc1ccc(S(=O)(=O)Nc2ccc3c(c2)C(=O)N([C@H](C)CO)C[C@H](C)[C@@H](CN(C)Cc2ccc(-c4ccccc4)cc2)O3)cc1,10µM*,0.0%,?,-17.1,-15.7%,-14.6,9.2µM*,?,20.6µM*,61.1%
Nc1nc(=O)n([C@H]2CSC(CO)O2)cc1F (stereo partly drawn),.,-5.0%,.,.,.,.,.,.,.,.
O=C(Nc1ccc(S(=O)(=O)N2CCOCC2)cc1)c1ccc([N+](=O)[O-])o1,6.31µM*,?,?,7.4,-179.6%,4.0,3.26µM*,13µM*,11.6µM*,?
Cc1c(Cl)cccc1NC(=O)N1CCC(CN2CCCC2)CC1,-8.0%,.,.,.,3.6%,.,.,.,.,.
COCC(=O)Nc1cc(C(=O)N2CCCC(C(N)=O)C2)cc2nc(-c3ccccc3)n(C)c12 (stereo not drawn),.,.,i,.,.,.,.,.,.,.
C[C@H](CO)N1C[C@H](C)[C@@H](CN(C)C(=O)Nc2ccc(C(F)(F)F)cc2)Oc2c(NC(=O)C3CCCCC3)cccc2C1=O,?,-21.2%,?,1.2,-23.8%,0.5,.,.,.,.
O=C(NCc1nnc2n1CCN(Cc1cccc(C(F)(F)F)c1)CC2)c1ccncc1,.,.,i,.,.,.,.,.,.,.
